In PubChem BioAssay:
The source made the active and inactive calls.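 How the source made its calls: active means compound raises insulin release from rat beta cells at 5 mM glucose, no numeric limit stated; inactive means the rest.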

Experiment: Wnt pathway potentiators raising nuclear beta-catenin – imaging, WNT3A-conditioned medium, mouse C2C12, NPC library, primary screen (AID 1117326)
Conditions: stimulation, at 2 µM, stronger effect = higher value
Further: reference of the scale not given here.

Compound	nuclear beta-catenin stimulation [%]
CC(=O)N(CC(=O)N(C)C)c1ccccc1	3.8
CC(=O)CC/C=C(\C)CC/C=C(\C)CC/C=C(\C)CCC=C(C)C	1.2
OCC=Cc1ccccc1	-1
NC(=O)C(=O)N/N=C/c1ccc([N+](=O)[O-])o1	1.5
CCOC(CN1CCN(CC(C)C(=O)c2ccccc2)CC1)c1ccccc1 (stereo not drawn)	-0.1
Nc1nnnn1-c1ccccc1	0.5
NC(N)=NN=C(/C=C/c1ccc([N+](=O)[O-])o1)/C=C/c1ccc([N+](=O)[O-])o1	56.2
Nc1ccc(C(=O)Nc2ccccc2N)cc1	1.9
CN1N=C(C(N)=O)CCC1=O	1.9
C=CCNc1nc(NCC=C)nc(N2CCN(C(c3ccc(F)cc3)c3ccc(F)cc3)CC2)n1	-1
Nc1ccc(S(=O)(=O)Nc2ccccc2)cc1	0.9
CN(C)CCN(Cc1ccsc1)c1ccccn1	1.7
NCc1ccccc1Sc1ccccc1CO	1
CCCCCCCCCCCCCCCC[N+](C)(C)CC	9.2
COc1cc(NS(=O)(=O)c2ccc(N)cc2)nc(C)n1	10.1
C=Cc1c(C)c2cc3nc(cc4[nH]c(cc5nc(cc1[nH]2)C(C)=C5CCC(=O)O)c(CCC(=O)OC)c4C)[C@@]1(C)C3=CC=C(C(=O)OC)[C@@H]1C(=O)OC	0.4
N[C@H]1CN(c2c(F)cc3c(=O)c(C(=O)O)cn(C4C[C@@H]4F)c3c2Cl)CC12CC2 (stereo partly drawn)	1.9
NC(=O)NC1N=C([O][Al])NC1=O (stereo not drawn)	-0.2
Cc1cccc(C)c1NC(=O)CN1CCCC1	0.7
CC(=O)Nc1ccc(/C=N/NC(N)=S)cc1	0.5

Compound	nuclear beta-catenin stimulation [%]
NCCNc1cccc2ccccc12	1.1
O=c1[nH]c(=O)n([C@H]2O[C@H](CO)[C@@H](O)[C@@H]2O)cc1/C=C\Br	-0.6
O=C1NC(c2ccccc2)(c2ccccc2)C(=O)N1COP(=O)(O)O	3.6
CCN(CC)CCSC(=O)C(c1ccccc1)c1ccccc1	2.8
O=C(O)Cc1csc(-c2ccc(Cl)cc2)n1	-0.2
COc1cc2nc(Cl)nc(N)c2cc1OC	-1.5
NC(=S)N=Nc1ccc(NN=C(N)N)cc1	0.5
C[C@@H](O)[C@H](N)C(=O)O	0.7
Cc1cnc(NS(=O)(=O)c2ccc(N)cc2)nc1	-0.7
CCCCCOc1ccc(C2SC(=O)NC2=O)cc1OCC (stereo not drawn)	11.7
FC1(F)C(F)(F)C(F)(F)C2(F)C(F)(F)C(F)(F)C(F)(F)C(F)(F)C2(F)C1(F)F (stereo not drawn)	0.3
CCCCC[C@H](O)C=C[C@H]1[C@H](O)CC(=O)[C@H]1CC=CCCCC(=O)O	-0.7
Cc1cc(N)c2cc(NC(=O)Nc3ccc4nc(C)cc(N)c4c3)ccc2n1	-2.2
CCCCC(O)/C=C(C)/C=C/C=C/C(=O)N1CCCC1=O (stereo not drawn)	-0.4
CC(C)(C)c1nnc(NS(=O)(=O)c2ccc(N)cc2)s1	-1.2
CC1(C)OC[C@@H](COC(=O)CCc2ccc(OC[C@@H](O)CNCCNC(=O)N3CCOCC3)cc2)O1	1.1
CC(CCc1ccc2c(c1)OCO2)NN (stereo not drawn)	0.2
CCCOc1ccc2c(c1)CC[C@@H]1[C@@H]2CC[C@]2(C)C(OC)CC[C@@H]12 (stereo partly drawn)	0
CC/C=C(\C(=O)N[C@@H]1C(=O)N2C(C(=O)OCOC(=O)C(C)(C)C)=C(COC(N)=O)CS[C@H]12)c1csc(N)n1	-0.1

Experiment: stimulators of insulin release from INS-1E, primary screen, cell-based, 5 mM glucose, NPC library (AID 1117329)
Conditions: rat INS-1E insulin secretion, at 10 µM, stronger effect = higher value

Compound	insulin secretion stimulation
CC(=O)N(CC(=O)N(C)C)c1ccccc1	-0.5% (inactive)
CC(=O)CC/C=C(\C)CC/C=C(\C)CC/C=C(\C)CCC=C(C)C	-2.1% (inactive)
OCC=Cc1ccccc1	9.1% (inactive)
NC(=O)C(=O)N/N=C/c1ccc([N+](=O)[O-])o1	-3.3% (inactive)
CCOC(CN1CCN(CC(C)C(=O)c2ccccc2)CC1)c1ccccc1 (stereo not drawn)	5% (inactive)
Nc1nnnn1-c1ccccc1	-1.6% (inactive)
NC(N)=NN=C(/C=C/c1ccc([N+](=O)[O-])o1)/C=C/c1ccc([N+](=O)[O-])o1	6% (inactive)
Nc1ccc(C(=O)Nc2ccccc2N)cc1	-0.6% (inactive)
CN1N=C(C(N)=O)CCC1=O	1.05% (inactive)
C=CCNc1nc(NCC=C)nc(N2CCN(C(c3ccc(F)cc3)c3ccc(F)cc3)CC2)n1	-0.6% (inactive)
Nc1ccc(S(=O)(=O)Nc2ccccc2)cc1	-2.7% (inactive)
CN(C)CCN(Cc1ccsc1)c1ccccn1	1.3% (inactive)
NCc1ccccc1Sc1ccccc1CO	-0.8% (inactive)
CCCCCCCCCCCCCCCC[N+](C)(C)CC	0.7% (inactive)
COc1cc(NS(=O)(=O)c2ccc(N)cc2)nc(C)n1	2.8% (inactive)
C=Cc1c(C)c2cc3nc(cc4[nH]c(cc5nc(cc1[nH]2)C(C)=C5CCC(=O)O)c(CCC(=O)OC)c4C)[C@@]1(C)C3=CC=C(C(=O)OC)[C@@H]1C(=O)OC	1.5% (inactive)
N[C@H]1CN(c2c(F)cc3c(=O)c(C(=O)O)cn(C4C[C@@H]4F)c3c2Cl)CC12CC2 (stereo partly drawn)	0.95% (inactive)
NC(=O)NC1N=C([O][Al])NC1=O (stereo not drawn)	0.3% (inactive)
Cc1cccc(C)c1NC(=O)CN1CCCC1	0.6% (inactive)
CC(=O)Nc1ccc(/C=N/NC(N)=S)cc1	-2.3% (inactive)

Compound	insulin secretion stimulation
NCCNc1cccc2ccccc12	1.9% (inactive)
O=c1[nH]c(=O)n([C@H]2O[C@H](CO)[C@@H](O)[C@@H]2O)cc1/C=C\Br	3.5% (inactive)
O=C1NC(c2ccccc2)(c2ccccc2)C(=O)N1COP(=O)(O)O	-0.5% (inactive)
CCN(CC)CCSC(=O)C(c1ccccc1)c1ccccc1	15.8% (inactive)
O=C(O)Cc1csc(-c2ccc(Cl)cc2)n1	0.4% (inactive)
COc1cc2nc(Cl)nc(N)c2cc1OC	2.8% (inactive)
NC(=S)N=Nc1ccc(NN=C(N)N)cc1	6.7% (inactive)
C[C@@H](O)[C@H](N)C(=O)O	-1.9% (inactive)
Cc1cnc(NS(=O)(=O)c2ccc(N)cc2)nc1	1.8% (inactive)
CCCCCOc1ccc(C2SC(=O)NC2=O)cc1OCC (stereo not drawn)	0.7% (inactive)
FC1(F)C(F)(F)C(F)(F)C2(F)C(F)(F)C(F)(F)C(F)(F)C(F)(F)C2(F)C1(F)F (stereo not drawn)	1.3% (inactive)
CCCCC[C@H](O)C=C[C@H]1[C@H](O)CC(=O)[C@H]1CC=CCCCC(=O)O	1.7% (inactive)
Cc1cc(N)c2cc(NC(=O)Nc3ccc4nc(C)cc(N)c4c3)ccc2n1	8.1% (inactive)
CCCCC(O)/C=C(C)/C=C/C=C/C(=O)N1CCCC1=O (stereo not drawn)	0.3% (inactive)
CC(C)(C)c1nnc(NS(=O)(=O)c2ccc(N)cc2)s1	3.45% (inactive)
CC1(C)OC[C@@H](COC(=O)CCc2ccc(OC[C@@H](O)CNCCNC(=O)N3CCOCC3)cc2)O1	4% (inactive)
CC(CCc1ccc2c(c1)OCO2)NN (stereo not drawn)	-2.2% (inactive)
CCCOc1ccc2c(c1)CC[C@@H]1[C@@H]2CC[C@]2(C)C(OC)CC[C@@H]12 (stereo partly drawn)	-0.1% (inactive)
CC/C=C(\C(=O)N[C@@H]1C(=O)N2C(C(=O)OCOC(=O)C(C)(C)C)=C(COC(N)=O)CS[C@H]12)c1csc(N)n1	1.85% (inactive)
